# The full data set covers some 7,900 targets. This sample favours those with a hit. About 0.6% of all pairs of compound and target were hits. A number with no mark means an inactive call.
# Experiments:
# Assay in all cases: log2 fold change, soluble protein after heating vs DMSO (PISA); higher = thermal stabilisation; K562 cells, 10 uM, 30 min; active = over 0.2 and 3.5 SD of the protein, either way, in both replicates (recomputed)
# [1] = compound: CS(=O)(=O)c1ccc(-c2cnc(N)c(C(=O)Nc3ccccc3)n2)cc1
# Summary of the method: (§1)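 Soluble protein was defined as the supernatant after 21,000xg for 90 min. It came from K562 cells at 2×10^6 cells/mL given 10 μM compound for 30 min, heated in aliquots for 3 min across 48°C-58°C, pooled, and extracted in PBS with 0.5% NP-40 at 4°C, and was quantified by TMTpro 16plex LC-MS/MS with equalised channel sums. Thermal stability against control samples, from duplicates, is reported as log2 fold change.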
# crizotinib = compound: C[C@@H](Oc1cc(-c2cnn(C3CCNCC3)c2)cnc1N)c1c(Cl)ccc(F)c1Cl [crizotinib]
# Summary of the method: as §1
# [2] = compound: C[C@@H]1COCCN1C2=NC(=NC(=C2)C3(CC3)S(=O)(=O)C)C4=C5C=CNC5=CC=C4
# Summary of the method: as §1
# [3] = compound: C[C@H](C1=CC=C(C=C1)C(=O)NC2=C3C=CNC3=NC=C2)N
# Summary of the method: as §1
# duvelisib = compound: C[C@H](Nc1ncnc2nc[nH]c12)c1cc2cccc(Cl)c2c(=O)n1-c1ccccc1 [duvelisib]
# Summary of the method: as §1
# gandotinib = compound: Cc1cc(Nc2cc(CN3CCOCC3)c3nc(C)c(Cc4ccc(Cl)cc4F)n3n2)n[nH]1 [gandotinib]
# Summary of the method: as §1
# tozasertib = compound: Cc1cc(Nc2cc(N3CCN(C)CC3)nc(Sc3ccc(NC(=O)C4CC4)cc3)n2)n[nH]1 [tozasertib]
# Summary of the method: as §1
# [4] = compound: Cc1cc(SCc2sc(-c3ccc(C(F)(F)F)cc3)nc2C)ccc1OCC(=O)O
# Summary of the method: as §1
# doramapimod = compound: Cc1ccc(-n2nc(C(C)(C)C)cc2NC(=O)Nc2ccc(OCCN3CCOCC3)c3ccccc23)cc1 [doramapimod]
# Summary of the method: as §1
# ispinesib = compound: Cc1ccc(C(=O)N(CCCN)[C@@H](c2nc3cc(Cl)ccc3c(=O)n2Cc2ccccc2)C(C)C)cc1 [ispinesib]
# Summary of the method: as §1
# Chain of UniProt P20585 (P20585 whole entry, looked up): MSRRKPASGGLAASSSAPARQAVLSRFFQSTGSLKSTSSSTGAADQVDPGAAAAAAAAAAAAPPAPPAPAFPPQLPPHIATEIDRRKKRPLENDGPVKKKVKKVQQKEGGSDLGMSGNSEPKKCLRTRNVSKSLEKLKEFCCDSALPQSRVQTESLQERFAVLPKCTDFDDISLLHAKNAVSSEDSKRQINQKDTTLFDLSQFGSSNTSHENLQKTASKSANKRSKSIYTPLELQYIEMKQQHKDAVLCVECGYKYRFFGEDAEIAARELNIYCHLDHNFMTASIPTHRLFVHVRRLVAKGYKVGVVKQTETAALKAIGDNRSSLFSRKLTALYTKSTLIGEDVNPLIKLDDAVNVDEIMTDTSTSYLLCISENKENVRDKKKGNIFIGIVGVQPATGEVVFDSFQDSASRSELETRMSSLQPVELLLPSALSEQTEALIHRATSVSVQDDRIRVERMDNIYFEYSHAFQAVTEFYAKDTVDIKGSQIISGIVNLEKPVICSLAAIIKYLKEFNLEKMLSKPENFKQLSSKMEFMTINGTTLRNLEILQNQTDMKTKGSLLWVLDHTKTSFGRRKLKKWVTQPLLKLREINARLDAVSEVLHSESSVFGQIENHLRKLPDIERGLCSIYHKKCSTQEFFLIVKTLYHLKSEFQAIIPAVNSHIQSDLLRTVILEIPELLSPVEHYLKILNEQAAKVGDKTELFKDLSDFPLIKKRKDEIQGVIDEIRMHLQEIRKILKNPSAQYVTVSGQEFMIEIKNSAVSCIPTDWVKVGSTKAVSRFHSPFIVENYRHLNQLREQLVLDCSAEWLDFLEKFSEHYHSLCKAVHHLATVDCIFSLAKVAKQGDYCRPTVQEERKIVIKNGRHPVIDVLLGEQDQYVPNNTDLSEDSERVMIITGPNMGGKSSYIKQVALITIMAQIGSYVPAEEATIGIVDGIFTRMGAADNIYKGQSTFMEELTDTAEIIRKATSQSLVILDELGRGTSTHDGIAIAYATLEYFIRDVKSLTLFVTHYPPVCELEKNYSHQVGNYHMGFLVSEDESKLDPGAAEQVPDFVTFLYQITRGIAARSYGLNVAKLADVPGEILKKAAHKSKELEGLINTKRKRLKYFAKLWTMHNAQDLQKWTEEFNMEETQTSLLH
# Chain of UniProt Q13952 (Q13952 whole entry, looked up): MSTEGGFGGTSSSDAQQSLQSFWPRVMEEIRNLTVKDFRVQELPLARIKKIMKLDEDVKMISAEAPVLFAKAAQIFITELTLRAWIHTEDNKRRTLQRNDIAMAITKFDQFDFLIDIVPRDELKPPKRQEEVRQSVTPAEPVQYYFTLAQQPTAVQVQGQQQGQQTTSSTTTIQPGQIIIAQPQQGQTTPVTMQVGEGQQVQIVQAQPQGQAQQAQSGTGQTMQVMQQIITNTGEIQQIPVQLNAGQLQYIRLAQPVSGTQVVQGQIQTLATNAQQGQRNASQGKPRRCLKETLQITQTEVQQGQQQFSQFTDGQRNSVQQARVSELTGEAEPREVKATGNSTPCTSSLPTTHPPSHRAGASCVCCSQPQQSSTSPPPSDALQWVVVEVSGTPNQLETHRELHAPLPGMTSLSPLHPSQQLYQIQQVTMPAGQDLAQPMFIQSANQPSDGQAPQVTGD
# Chain of UniProt Q330K2 (Q330K2 whole entry, looked up): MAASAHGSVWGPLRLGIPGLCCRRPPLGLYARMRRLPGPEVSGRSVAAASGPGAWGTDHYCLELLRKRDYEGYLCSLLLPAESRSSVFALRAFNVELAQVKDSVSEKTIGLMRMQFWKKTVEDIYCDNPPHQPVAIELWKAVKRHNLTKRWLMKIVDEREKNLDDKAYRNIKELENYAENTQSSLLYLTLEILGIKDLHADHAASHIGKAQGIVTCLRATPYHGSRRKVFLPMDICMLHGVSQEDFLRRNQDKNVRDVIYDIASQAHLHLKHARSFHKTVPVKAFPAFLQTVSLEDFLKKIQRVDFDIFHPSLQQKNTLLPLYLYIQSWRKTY
# Chain of UniProt P46934 (P46934 whole entry, looked up): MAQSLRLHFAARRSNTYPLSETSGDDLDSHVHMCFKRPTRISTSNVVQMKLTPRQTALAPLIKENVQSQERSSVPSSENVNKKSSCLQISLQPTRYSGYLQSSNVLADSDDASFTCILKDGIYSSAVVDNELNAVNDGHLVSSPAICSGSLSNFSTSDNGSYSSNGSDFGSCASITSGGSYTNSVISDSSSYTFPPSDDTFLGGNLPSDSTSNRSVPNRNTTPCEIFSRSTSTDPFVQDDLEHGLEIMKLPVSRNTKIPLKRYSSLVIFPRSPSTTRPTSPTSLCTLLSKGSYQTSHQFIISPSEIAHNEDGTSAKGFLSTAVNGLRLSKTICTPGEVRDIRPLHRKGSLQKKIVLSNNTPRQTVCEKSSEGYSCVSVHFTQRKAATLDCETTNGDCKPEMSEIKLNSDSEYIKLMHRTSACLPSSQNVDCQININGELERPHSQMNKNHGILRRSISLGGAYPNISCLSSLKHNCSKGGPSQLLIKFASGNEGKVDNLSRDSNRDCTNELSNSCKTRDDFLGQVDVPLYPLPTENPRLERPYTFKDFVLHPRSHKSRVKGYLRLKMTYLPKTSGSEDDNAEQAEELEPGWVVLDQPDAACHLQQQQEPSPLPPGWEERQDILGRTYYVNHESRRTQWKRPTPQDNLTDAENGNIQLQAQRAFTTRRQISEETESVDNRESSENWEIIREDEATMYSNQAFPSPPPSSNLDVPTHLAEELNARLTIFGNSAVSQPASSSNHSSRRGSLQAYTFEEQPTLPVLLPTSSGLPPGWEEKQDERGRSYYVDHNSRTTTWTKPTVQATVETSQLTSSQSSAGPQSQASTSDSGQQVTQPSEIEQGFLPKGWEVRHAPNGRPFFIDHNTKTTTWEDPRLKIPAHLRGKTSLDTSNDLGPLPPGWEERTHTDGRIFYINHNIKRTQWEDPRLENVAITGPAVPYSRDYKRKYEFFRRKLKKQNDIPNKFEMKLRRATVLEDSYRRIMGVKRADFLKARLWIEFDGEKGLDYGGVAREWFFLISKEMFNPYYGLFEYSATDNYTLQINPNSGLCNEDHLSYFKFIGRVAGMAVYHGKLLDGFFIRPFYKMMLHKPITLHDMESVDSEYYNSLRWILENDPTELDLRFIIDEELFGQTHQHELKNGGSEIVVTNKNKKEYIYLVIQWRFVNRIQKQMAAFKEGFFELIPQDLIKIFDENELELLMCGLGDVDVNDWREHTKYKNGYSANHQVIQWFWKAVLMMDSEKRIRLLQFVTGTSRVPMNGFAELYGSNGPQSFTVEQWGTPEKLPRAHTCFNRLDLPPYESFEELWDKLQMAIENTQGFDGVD
# Chain of UniProt P17568 (P17568 whole entry, looked up): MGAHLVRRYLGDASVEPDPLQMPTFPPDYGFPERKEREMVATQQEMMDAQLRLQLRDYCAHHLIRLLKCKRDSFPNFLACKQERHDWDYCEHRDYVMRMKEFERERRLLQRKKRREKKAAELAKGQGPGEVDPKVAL
# Chain of UniProt P40261 (P40261 whole entry, looked up): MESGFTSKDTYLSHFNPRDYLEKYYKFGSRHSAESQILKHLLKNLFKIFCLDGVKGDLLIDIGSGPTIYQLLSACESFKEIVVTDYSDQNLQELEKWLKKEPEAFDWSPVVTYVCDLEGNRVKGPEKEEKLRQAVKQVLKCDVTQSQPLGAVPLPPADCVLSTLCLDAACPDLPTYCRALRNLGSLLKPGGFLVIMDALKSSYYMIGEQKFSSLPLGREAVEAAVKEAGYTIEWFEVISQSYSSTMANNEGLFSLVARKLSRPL
# Chain of UniProt Q9H8H0 (Q9H8H0 whole entry, looked up): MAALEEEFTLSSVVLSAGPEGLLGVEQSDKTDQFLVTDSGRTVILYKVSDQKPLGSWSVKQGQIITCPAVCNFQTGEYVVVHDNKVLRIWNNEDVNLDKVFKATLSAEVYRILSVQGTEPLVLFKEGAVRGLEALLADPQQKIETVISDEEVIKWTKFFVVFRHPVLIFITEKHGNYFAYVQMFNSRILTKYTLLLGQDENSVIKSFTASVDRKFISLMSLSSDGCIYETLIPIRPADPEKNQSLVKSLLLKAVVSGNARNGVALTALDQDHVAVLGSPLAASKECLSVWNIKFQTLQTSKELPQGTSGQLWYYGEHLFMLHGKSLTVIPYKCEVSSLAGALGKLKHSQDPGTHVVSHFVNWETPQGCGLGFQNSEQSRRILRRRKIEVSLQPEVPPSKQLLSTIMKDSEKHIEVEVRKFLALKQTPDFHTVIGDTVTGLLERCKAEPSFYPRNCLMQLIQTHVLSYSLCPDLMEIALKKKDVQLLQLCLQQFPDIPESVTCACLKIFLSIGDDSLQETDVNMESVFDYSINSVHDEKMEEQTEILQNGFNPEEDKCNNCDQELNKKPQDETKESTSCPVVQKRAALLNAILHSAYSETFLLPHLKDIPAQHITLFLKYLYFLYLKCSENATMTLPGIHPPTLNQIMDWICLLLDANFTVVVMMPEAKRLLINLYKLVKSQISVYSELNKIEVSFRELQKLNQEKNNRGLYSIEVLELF
# Chain of UniProt O14524 (O14524 whole entry, looked up): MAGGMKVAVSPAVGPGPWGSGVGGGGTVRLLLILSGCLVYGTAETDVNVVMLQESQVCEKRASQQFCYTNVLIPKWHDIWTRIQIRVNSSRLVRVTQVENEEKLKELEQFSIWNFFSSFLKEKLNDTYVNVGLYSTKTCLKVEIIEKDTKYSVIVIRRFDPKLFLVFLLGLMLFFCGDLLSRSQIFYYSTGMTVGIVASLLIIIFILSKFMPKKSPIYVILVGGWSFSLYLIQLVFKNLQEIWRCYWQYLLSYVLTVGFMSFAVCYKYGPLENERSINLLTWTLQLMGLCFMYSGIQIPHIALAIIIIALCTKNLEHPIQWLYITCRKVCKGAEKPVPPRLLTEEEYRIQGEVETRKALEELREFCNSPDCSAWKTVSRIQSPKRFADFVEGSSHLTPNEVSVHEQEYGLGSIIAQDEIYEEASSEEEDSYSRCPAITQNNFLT
# Chain of UniProt Q8WVJ2 (Q8WVJ2 whole entry, looked up): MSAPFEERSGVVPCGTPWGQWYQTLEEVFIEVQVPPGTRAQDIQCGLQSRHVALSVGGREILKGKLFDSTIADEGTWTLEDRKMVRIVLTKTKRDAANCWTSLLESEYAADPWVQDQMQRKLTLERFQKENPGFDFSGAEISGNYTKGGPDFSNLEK
Target,log2 fold change [1],log2 fold change (crizotinib),log2 fold change [2],log2 fold change [3],log2 fold change (duvelisib),log2 fold change (gandotinib),log2 fold change (tozasertib),log2 fold change [4],log2 fold change (doramapimod),log2 fold change (ispinesib)
NFYC (UniProt Q13952),0.022,0.013,0.054,0.005,0.086,0.002,0.022,0.027,0.001,0.089
NOL7 (UniProt Q9UMY1),-0.054,0.065,-0.661,0.415,-0.201,0.124,-0.001,0.003,0.187,-0.052
PACRGL (UniProt Q8N7B6),-0.074,,,,,,,,,
NUDCD2 (UniProt Q8WVJ2),0.049,-0.02,0.1,-0.077,0.004,-0.042,0.149,0.073,-0.049,-0.12
NSUN2 (UniProt Q08J23),-0.107,-0.034,0.031,0.008,-0.077,-0.151,0.065,0.053,0.067,-0.098
MNAT1 (UniProt P51948),0.007,0.02,-0.068,-0.036,0.007,0.024,0.015,0.005,-0.057,0.089
NDFIP1 (UniProt Q9BT67),0.349,-0.004,0.045,-0.167,0.039,0.052,0.046,0.08,-0.068,0.015
NDUFAF6 (UniProt Q330K2),-0.052,-0.197,0.182,-0.025,0.144,-0.167,-0.051,0.027,-0.065,-0.273
NAGPA (UniProt Q9UK23),0.017,0.178,-0.078,-0.014,0.067,0.024,-0.094,-0.079,0.072,
NEMP1 (UniProt O14524),-0.058,-0.121,-0.035,0.011,0.013,-0.1,-0.004,-0.014,0.032,-0.354 (active)
NUMB (UniProt P49757),0.056,-0.189,0.07,-0.068,-0.05,-0.06,-0.082,0.006,-0.012,-0.073
NIPSNAP2 (UniProt C9J7B1),0,,,,,,,,,
NR2C2 isoform 2 (UniProt P49116),0.016,0.063,0.054,-0.076,0.066,-0.047,0.081,0.022,0.011,0.009
NEDD4 isoform 4 (UniProt P46934),-0.05,-0.081,0.095,-0.039,-0.006,-0.061,0.093,-0.009,-0.042,-0.022
MTOR (UniProt P42345),0.003,-0.23,0.08,0.06,0.025,-0.138,0.044,0.024,0.001,-0.184
NUP98 (UniProt P52948),0.031,-0.02,0.007,-0.009,0.007,-0.044,0.04,0.1,0.022,0.001

Target,log2 fold change [1],log2 fold change (crizotinib),log2 fold change [2],log2 fold change [3],log2 fold change (duvelisib),log2 fold change (gandotinib),log2 fold change (tozasertib),log2 fold change [4],log2 fold change (doramapimod),log2 fold change (ispinesib)
MRPS5 (UniProt P82675),0.123,-0.061,0.125,0.169,0.016,-0.08,-0.065,0.131,0.071,-0.451 (active)
NOL11 (UniProt Q9H8H0),-0.036,0.084,-0.017,-0.041,0.073,-0.061,-0.01,-0.015,-0.005,0.097
NNT (UniProt Q13423),0.031,0.032,0.047,-0.06,0.025,-0.246 (active),0.015,-0.006,-0.023,0.02
NNMT (UniProt P40261),0.039,-0.08,0.085,-0.06,0.06,-0.002,-0.007,-0.09,0,
NDUFA7 (UniProt M0R0N0),0.095,,,,,,,,,
MSH3 (UniProt P20585),-0.029,0.045,-0.031,0.047,0.07,-0.096,-0.003,0.024,0.035,0.088
MRPS27 isoform 2 (UniProt Q92552),-0.017,-0.062,0.005,0.097,0.029,0.094,0.002,0.096,0.013,-0.304 (active)
OXSM (UniProt Q9NWU1),0.016,0.053,0.036,-0.07,-0.024,-0.054,0.011,-0.002,-0.055,0.077
MRPS12 (UniProt O15235),0.046,-0.075,0.015,0.311,-0.058,0.063,0.011,0.022,0.003,-0.65 (active)
NARS2 (UniProt Q96I59),0.038,-0.099,0.125,-0.061,0.037,0.02,-0.051,-0.028,-0.009,-0.401 (active)
P4HA2 (UniProt O15460),0.079,0.023,-0.627 (active),0.178,0.037,0.021,-0.005,0.053,0.069,-0.088
PAAF1 (UniProt Q9BRP4),-0.003,-0.003,0.078,-0.071,0,-0.035,-0.042,0.018,-0.022,0.047
NCOR1 (UniProt O75376),-0.078,0.017,0.15,-0.064,0.063,-0.007,0.004,-0.061,-0.044,0.004
MRPL50 (UniProt Q8N5N7),-0.031,0.133,0.045,-0.045,-0.016,0.04,0.042,0.104,0.092,0.199
NDUFB7 (UniProt P17568),0.004,0.001,0.03,-0.094,0.006,-0.02,-0.018,-0.041,0.021,0.015
MON1B (UniProt Q7L1V2),0.006,-0.342 (active),0.069,-0.001,-0.02,-0.106,-0.018,0.005,0.022,-0.102
